The supplement of paper PMC6555819

Tests used:
Assay in all cases: PBM binding z-score (relative to random genomic background probes); higher = stronger binding; sequences stand for … in GC…GCGATTGACAGCGTAGAATGAAGG
[1] = system: FXR:RXRa (NR concentration 270 nM, RXRa partner concentration 90 nM)
In short: (§1)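 Each nuclear receptor dimer, without ligand, was incubated for 1 h on custom Agilent 4×180K protein-binding microarrays. Binding was detected with antibodies against each partner (one per run), and scanned fluorescence was regression-normalized. The binding z-scores are referenced to random human genomic background probes.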

[2] = system: LXRa:RXRa (NR concentration 270 nM, RXRa partner concentration 90 nM)
In short: as §1

[3] = system: LXRa homodimer (NR concentration 270 nM)
In short: as §1

[4] = system: LXRb:RXRa (NR concentration 270 nM, RXRa partner concentration 90 nM)
In short: as §1

[5] = system: LXRb homodimer (NR concentration 270 nM)
In short: as §1

[6] = system: PPARa:RXRa (NR concentration 270 nM, RXRa partner concentration 90 nM)
In short: as §1

[7] = system: PPARg:RXRa (NR concentration 180 nM, RXRa partner concentration 90 nM)
In short: as §1

[8] = system: PPARg:RXRa 270nM:90nM, anti-RXR (NR concentration 270 nM, RXRa partner concentration 90 nM)
In short: as §1

[9] = system: PPARg:RXRa 30nM:10nM, anti-RXR (NR concentration 30 nM, RXRa partner concentration 10 nM)
In short: as §1

[10] = system: PPARg:RXRa 90nM:30nM, anti-RXR (NR concentration 90 nM, RXRa partner concentration 30 nM)
In short: as §1

[11] = system: PPARg:RXRa DBDmut IVT, anti-RXR (DBD mutation: RXRa K156A/R161A, NR concentration 270 nM, RXRa partner concentration 90 nM)
In short: as §1

[12] = system: PPARg:RXRa IVT, anti-PPARg (NR concentration 270 nM, RXRa partner concentration 90 nM)
In short: as §1

[13] = system: PPARg DBDmut:RXRa IVT, anti-PPARg (DBD mutation: PPARg1 K132A/R137A, NR concentration 270 nM, RXRa partner concentration 90 nM)
In short: as §1

[14] = system: PPARg DBDmut IVT, anti-PPARg (DBD mutation: PPARg1 K132A/R137A, NR concentration 270 nM)
In short: as §1

[15] = system: PPARg homodimer (NR concentration 180 nM)
In short: as §1

[16] = system: PXR:RXRa (NR concentration 270 nM, RXRa partner concentration 90 nM)
In short: as §1

[17] = system: PXR homodimer (NR concentration 270 nM)
In short: as §1

[18] = system: RARa:RXR (NR concentration 270 nM, RXRa partner concentration 90 nM)
In short: as §1

[19] = system: RARa homodimer (NR concentration 270 nM)
In short: as §1

[20] = system: RARb:RXRa (NR concentration 270 nM, RXRa partner concentration 90 nM)
In short: as §1

ATATGTAGGTTACATCCGGGACATTCAGGCTATG was tested, and the PBM binding z-score [1] was 0.396, the PBM binding z-score [2] was 2.2 and the PBM binding z-score [3] was 0.343. It also gave a PBM binding z-score [4] of 1.11, a PBM binding z-score [5] of 0.574 and a PBM binding z-score [6] of 3.44. It also gave a PBM binding z-score [7] of 5.41, a PBM binding z-score [8] of 4.47 and a PBM binding z-score [9] of 1.95. The PBM binding z-score [10] was 3.37, the PBM binding z-score [11] was 7.57 and the PBM binding z-score [12] was 7.46. The PBM binding z-score [13] was 4.54, the PBM binding z-score [14] was 2.06 and the PBM binding z-score [15] was 1.33. It also gave a PBM binding z-score [16] of 0.599, a PBM binding z-score [17] of 0.5 and a PBM binding z-score [18] of 0.964. For the same sequence, the PBM binding z-score [19] was 0.969 and the PBM binding z-score [20] was 1.08.

In the case of CATACAGGGTCAGCTAGGCCAGTGTAGGGACGGC, the PBM binding z-score [1] is reported as 4.16, the PBM binding z-score [2] is reported as 2.82 and the PBM binding z-score [3] is reported as -0.158. It also gave a PBM binding z-score [4] of 1.81, a PBM binding z-score [5] of 0.182 and a PBM binding z-score [6] of 4.09. The PBM binding z-score [7] was 2.96, the PBM binding z-score [8] was 2.97 and the PBM binding z-score [9] was 0.501. It also gave a PBM binding z-score [10] of 2.32, a PBM binding z-score [11] of 1.02 and a PBM binding z-score [12] of 2.44. It also gave a PBM binding z-score [13] of 0.598, a PBM binding z-score [14] of 0.349 and a PBM binding z-score [15] of 1.32. For the same sequence, the PBM binding z-score [16] was 1.78, the PBM binding z-score [17] was -0.247 and the PBM binding z-score [18] was 3.02. For the same sequence, the PBM binding z-score [19] was -0.155 and the PBM binding z-score [20] was 3.98.

CCAAGCAGGCCAGGGTCACTCAAGCATTTCGCTT gave a PBM binding z-score [1] of 2.12, a PBM binding z-score [2] of 1.76 and a PBM binding z-score [3] of -0.279. The PBM binding z-score [4] was 1.95, the PBM binding z-score [5] was -0.754 and the PBM binding z-score [6] was 3.07. For the same sequence, the PBM binding z-score [7] was 0.977, the PBM binding z-score [8] was 1.81 and the PBM binding z-score [9] was -0.229. It also gave a PBM binding z-score [10] of 0.599, a PBM binding z-score [11] of 0.264 and a PBM binding z-score [12] of 0.738. The PBM binding z-score [13] was -0.543, the PBM binding z-score [14] was -1.4 and the PBM binding z-score [15] was 1.53. It also gave a PBM binding z-score [16] of 2.65, a PBM binding z-score [17] of -0.14 and a PBM binding z-score [18] of 3.4. The PBM binding z-score [19] was 0.312 and the PBM binding z-score [20] was 2.61.

Work on AGAACGAGGGCCATGAGTTGATAGCACGGGTGGC yielded a PBM binding z-score [1] of -0.356, a PBM binding z-score [2] of -0.437 and a PBM binding z-score [3] of -0.767. It also gave a PBM binding z-score [4] of -0.687, a PBM binding z-score [5] of -0.764 and a PBM binding z-score [6] of -0.163. For the same sequence, the PBM binding z-score [7] was 0.614, the PBM binding z-score [8] was -0.0464 and the PBM binding z-score [9] was -0.464. It also gave a PBM binding z-score [10] of -0.23, a PBM binding z-score [11] of 0.174 and a PBM binding z-score [12] of 0.141. The PBM binding z-score [13] was -0.382, the PBM binding z-score [14] was 0.0603 and the PBM binding z-score [15] was -0.217. It also gave a PBM binding z-score [16] of 0.118, a PBM binding z-score [17] of -0.232 and a PBM binding z-score [18] of -0.375. The PBM binding z-score [19] was -0.362 and the PBM binding z-score [20] was 0.632.

With TCTATTAGTTGATTAGGGCAACGGAAACAGCGGA the PBM binding z-score [1] was 0.551, the PBM binding z-score [2] was 0.44 and the PBM binding z-score [3] was 0.103. The PBM binding z-score [4] was 0.473, the PBM binding z-score [5] was 0.812 and the PBM binding z-score [6] was 0.801. The PBM binding z-score [7] was 0.284, the PBM binding z-score [8] was 1.99 and the PBM binding z-score [9] was 3.35. It also gave a PBM binding z-score [10] of 3, a PBM binding z-score [11] of 2.04 and a PBM binding z-score [12] of 1.27. It also gave a PBM binding z-score [13] of 0.436, a PBM binding z-score [14] of 0.954 and a PBM binding z-score [15] of 0.288. It also gave a PBM binding z-score [16] of 0.192, a PBM binding z-score [17] of 0.475 and a PBM binding z-score [18] of 0.276. For the same sequence, the PBM binding z-score [19] was 0.743 and the PBM binding z-score [20] was 0.963.

Work on GCTCGTTGGTCAGTAAAAGGTCACACACCGGTCG yielded a PBM binding z-score [1] of 3.94, a PBM binding z-score [2] of 4.86 and a PBM binding z-score [3] of 5.11. For the same sequence, the PBM binding z-score [4] was 4.22, the PBM binding z-score [5] was 1.19 and the PBM binding z-score [6] was 4.89. For the same sequence, the PBM binding z-score [7] was 3.34, the PBM binding z-score [8] was 4.93 and the PBM binding z-score [9] was 2.81. It also gave a PBM binding z-score [10] of 4.52, a PBM binding z-score [11] of 0.994 and a PBM binding z-score [12] of 2.63. It also gave a PBM binding z-score [13] of 0.257, a PBM binding z-score [14] of 0.405 and a PBM binding z-score [15] of 4.91. It also gave a PBM binding z-score [16] of 5.35, a PBM binding z-score [17] of 1.21 and a PBM binding z-score [18] of 6.7. The PBM binding z-score [19] was 2.93 and the PBM binding z-score [20] was 4.48.
